# From PubChem BioAssay (NCI)
# Compounds without any hit were thinned out: in the full panel of roughly 83,000, 20% have a hit.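 Interpretation: 100, growth as untreated; towards 0, rising growth inhibition; 0, no net growth; 0 to -100, cell death. Compounds scoring below 10 were considered active.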 Activity calls are given as the source filed them.
# Tested on: NCI-H522 lung
# Assay: NCI-60 one-dose screen, 48 h (100 = growth as untreated, 0 = no growth, -100 = all killed)
# Settings: 10 µM unless noted
row,SMILES,growth
1,COc1ccc(C(=O)c2c(N)c(C#N)cn2-c2ccc([N+](=O)[O-])cc2)cc1,85.1% (inactive)
2,Fc1ccc(F)c(CNc2nc(SCCN3CCOCC3)nc3c2cnn3CC(Cl)c2ccc(Br)cc2)c1 (configuration not stated),37.6% (inactive)
3,COc1ccc(N=Nc2c(N)nn3c(N)c(C#N)c(-c4ccc(F)cc4)nc23)cc1,40.7% (inactive)
4,COc1cc(CNC(=O)[C@]23CCC(C)(C)CC2C2=CCC4[C@@]5(C)CCC(OC(C)=O)C(C)(C)C5CC[C@@]4(C)[C@]2(C)CC3)ccc1OCc1cn(-c2ccc(Cl)cc2Cl)nn1 (some centres not stated),88.9% (inactive)
5,C/C(=N\Nc1ccc(C(=O)O)cc1)c1cnn(-c2cc(=O)[nH]c3ccc(C)cc23)c1C,89.4% (inactive)
6,N#Cc1cc(-c2ccnc(Nc3ccc(N4CCN(C5COC5)CC4)cc3)n2)ccc1N1CCCC1,65.6% (inactive)
7,O=C(N/N=C/c1ccc(Cl)cc1)c1ccc(OCc2nc3ccc(Cl)cc3[nH]2)cc1,7.51% (active)
8,COc1ccc(-c2nc3ccccc3n2CC(=O)N=Nc2c(O)[nH]c3ccc(Br)cc23)cc1,67.4% (inactive)
9,Clc1ccccc1Nc1nnc(-c2c[nH]c3ccccc23)o1,-25.1% (active)
10,O=C(NC(=S)N1CCN(c2ncnc3c2cnn3-c2ccccc2)CC1)c1ccc(Br)cc1,60.9% (inactive)
11,COc1ccc(/C=C/c2nc3ccccc3n3c(-c4cccc([N+](=O)[O-])c4)nnc23)cc1,-72.7% (active)
12,CS(=O)(=O)Nc1cc(-c2ccc3ncnc(Nc4ccc(OCc5cccnc5)c(Cl)c4)c3c2)cnc1Cl,-4.01% (active)
